# The panel holds about 83,000 compounds, 20% with a hit somewhere; the sample as a whole holds those more often.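 Single-dose data. Exposure time 48 hours. Values below 10 considered active.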 Calls of active or inactive are those of the source.
# Test system: OVCAR-5 ovarian
# Test: NCI-60 one-dose screen, 48 h (100 = growth as untreated, 0 = no growth, -100 = all killed)
# Settings: 10 µM unless noted
# Procedure: Growth inhibition of the OVCAR-5 human tumor cell line is measured as a screen for anti-cancer activity. Cells are grown in 96 well plates and exposed to the test compound for 48 hours. Compounds are tested at a single concentration, which is 10^-5 M for most compounds. The reported endpoint is percent growth (GI% or GIPRCNT), where numbers from 0 - 100% represent growth inhibition, and numbers from -100% - 0 represent cell death. For example, a value of 40 represents 60% growth inhibition. A value of 0 means no net growth occurred over the course of the experiment. A value of -40 indicates 40% of cells at the beginning of the experiment died by the end of the experiment. A value of -100 means all cells are dead at the end of the experiment.
# NCI-60 Human Tumor Cell Lines Screen was performed using the standard one-dose NCI protocol, which is described in more detail at https://dtp.cancer.gov/discovery_development/nci-60/default.htm.
# Compounds with GIPRCNT values below 10 were considered active. Activity score was based on GIPRCNT using the following formula: […]
# Score is 0 for GIPRCNT values of 100 or above, 50 for GIPRCNT values of 0, and 100 for GIPRCNT values of -100.
row,Structure (SMILES),growth
1,C#CCOc1ccc(/C=N/Nc2nc(-c3cc4cc(OC)ccc4oc3=O)cs2)cc1OC,47% (inactive)
2,NS(=O)(=O)c1ccc(N=Nc2c(O)n(CC(=O)Nc3ccccc3)c3ccccc23)cc1,74.5% (inactive)
3,CC(C)CSc1nc(NCCc2c[nH]c3ccccc23)c(C#N)c(-c2ccc(F)cc2)n1,101% (inactive)
4,COc1ccc(C2=NN(c3ccccc3)C(c3ccc(OC)c(OCc4ccccc4)c3)C2)cc1OC (stereo not given),110% (inactive)
5,NC(=S)Nc1cccc(NC(N)=S)c1,104% (inactive)
6,COc1cccc(/C=C/C(=O)c2ccc(OC)c(S(N)(=O)=O)c2)c1,24.2% (inactive)
7,CN(C)c1nc(NCCNS(=O)(=O)c2ccc(C(=O)/C=C/c3ccc(C(F)(F)F)cc3)cc2)nc(Nc2ccc(F)cc2)n1,-68.9% (active)
8,Cc1cc2nc3c4ccccc4n(CCNCCN(C)C)c3nc2cc1C,39.5% (inactive)
9,Cc1sc2c(c1C)C(c1ccc(Cl)cc1)=N[C@@H](CC(=O)NCCCCCNC(=O)COc1ccc(C3CCC(=O)NC3=O)cc1)c1nnc(C)n1-2 (stereo not given in full),27.8% (inactive)
10,O=C(Cn1c2c(sc1=O)[C@H]1[C@@H](O)[C@@H](O)[C@H](O)[C@@H]1CS2)N1CCOCC1,103% (inactive)
11,O=C(Cn1c(/C=C/c2cccc([N+](=O)[O-])c2)nc2ccccc2c1=O)Nc1ccccc1,104% (inactive)
12,O=C(O)Cn1c(O)c(/C=C2/C=c3cc4c(cc3=NC2=O)OCCO4)sc1=S,112% (inactive)
13,O=C(N1c2ccccc2Sc2ccccc21)n1ccc2cccnc21,98.5% (inactive)
14,COc1cc(/C=C/C(=O)c2nnn(-c3ccc(Cl)cc3)c2C)cc(OC)c1OC,47.8% (inactive)
15,CN(C)CCCNC(=O)c1cc(NC(=O)c2cc(NC(=O)c3ccc(C#Cc4ccccc4)cc3)cn2C)cn1C,36.8% (inactive)
16,Cc1ccccc1[C@H]1C(C(=O)c2ccc(Cl)cc2)C2(N[C@@H]1c1ccccc1)C(=O)Nc1ccc(Br)cc12 (stereo not given in full),5.07% (active)
17,CC(=O)/C=C/c1cccc2c1C(=O)NC(C)(c1cc3cc(Br)ccc3oc1=O)N2 (stereo not given),30.8% (inactive)
18,O=C(CSc1nc2ccccc2c(=O)[nH]1)NCCN1CCCCC1,94.2% (inactive)
19,O=c1[nH]n(C(=S)N/N=C/c2ccccc2Cl)c(=O)c2ccccc12,9.48% (active)
20,CC(=O)OCC1OC(OC2C(COC(C)=O)OC(n3cc(COc4ccc5ccc(=O)oc5c4)nn3)C(OC(C)=O)C2OC(C)=O)C(OC(C)=O)C(OC(C)=O)C1OC(C)=O (stereo not given),112% (inactive)

row,Structure (SMILES),growth
1,Cc1c(C(=O)NNC(=O)c2ccc(Cl)cc2)nnn1-c1ccc(Cl)cc1,93.6% (inactive)
2,Clc1ccc(-c2ccc(OCCCN3CCN(c4ccncc4)CC3)cc2)cc1,96.5% (inactive)
3,Clc1cccc(N/N=C/c2c[nH]c3ccc(Br)cc23)n1,14% (inactive)
4,Cc1ccc(/C=C/c2n(Cc3ccc4ccccc4c3)c3ccccc3[n+]2Cc2ccc3ccccc3c2)cc1,-94% (active)
5,COc1ccc(Cc2nn(CC(=O)N/N=C/c3ccc(F)cc3)c(=O)c3c(C)noc23)cc1,55% (inactive)
6,COc1cc(-c2nc3cc(Cl)c(Cl)cc3[nH]2)ccc1OCc1nnc(-c2cccs2)o1,83.3% (inactive)
7,O=C(CN1C(=O)/C(=C/c2ccccc2Cl)SC1=S)N1CCOCC1,98.3% (inactive)
8,CC1(C)CC[C@]2(C(=O)Nc3ccc(Br)cc3)CC[C@]3(C)C(=CCC4[C@@]5(C)C[C@@H](O)[C@H](O)[C@@](C)(CO)C5CC[C@]43C)C2C1 (stereo not given in full),-21.8% (active)
9,C=CC(=O)Nc1ccc(C)c(Oc2ccc(Cl)cc2)c1,64.8% (inactive)
10,C=C1CCC2C3(C)COC(c4cc(F)cc(F)c4)OC3CCC2(C)C1CC(O)C1=CCOC1=O (stereo not given),87% (inactive)
11,CC(C)CSc1nc(NCCc2c[nH]c3ccccc23)c(C#N)c(-c2ccccc2)n1,85.6% (inactive)
12,CC1(C)CC[C@]2(C(=O)O)CC[C@]3(C)C(=CCC4[C@@]5(C)C[C@@H](O)[C@@H]6OC(c7ccco7)OC[C@@]6(C)C5CC[C@]43C)C2C1 (stereo not given in full),65.4% (inactive)
13,COc1ccc(C(=O)/C=C/c2ccc3ccccc3c2)cc1S(N)(=O)=O,-43.4% (active)
14,Cc1cc(=O)oc2cc(OCCCOc3ccc(/C=C/C(=O)Nc4ccccc4N)cc3)ccc12,37.5% (inactive)
15,COC1=C[C@]23CCC(=O)N2CCc2cc4c(cc2[C@@H]3[C@@H]1OC(=O)[C@H](C)O)OCO4,46.4% (inactive)
16,O=C(COc1ccc2c(c1)CCCC(=O)N2)NCc1ccccc1,101% (inactive)
17,C=C1CC[C@@H]2[C@]3(C)COC(c4ccccc4)O[C@@H]3CC[C@@]2(C)[C@@H]1C/C=C1/C(=O)OCC1OC(C)=O (stereo not given in full),-78.5% (active)
18,CCN(CC)c1ccc(/C=N/Nc2nc(-c3ccc(Br)cc3)cs2)c(O)c1,91.5% (inactive)
19,CC(=O)c1cc(C(=O)c2ccccc2)n2c1ccc1ccccc12,103% (inactive)
20,Cn1cc(-c2nc(N)nnc2-c2c[nH]c3ccc(Br)cc23)c2cccnc21,80.3% (inactive)
